Hits are enriched below; roughly 19% of the tested compounds scored in any of these assays.
IL-1B inflam inh – qHTS for Inhibitors of Inflammasome Signaling: IL-1-beta AlphaLISA Primary Screen; THP-1 LPS/ATP IL-1B secretion, AlphaLISA, 16 h; hits give low values; activity change, % at 57.5 µM; 4.7% of 360,000 active; in the data active = activity change below about -50%; inconclusive = mostly about -30% to -49%
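Secreted IL-1B measured by AlphaLISA bead assay after 16 h compound exposure of THP-1 cells; compounds (final up to 57.5 uM) added 1 h before LPS (250 ng/mL) and ATP (1.25 mM) stimulation; lower signal means less secretion.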
HT1080 IDH1KD tx – qHTS for induction of synthetic lethality in tumor cells producing 2HG: qHTS for the HT-1080-IDH1KD cell line; HT-1080 IDH1 knockdown viability, ATP luminescence, 48 h; Potency, µM (titrated, usually from 46.1 µM), most hits filed as cytotoxic; 2% of 360,000 active
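Assay cells: HT-1080 with IDH1 knockdown, 750 per well, RPMI/5% FBS. Exposure: 48 h at 37 °C following 2 h pre-incubation. Read: CellTiter-Glo luminescence; fitted concentration-response, curve class assigned.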
DT40 TDP1 CPT – qHTS for Inhibitors of human tyrosyl-DNA phosphodiesterase 1 (TDP1): qHTS in cells in presence of CPT; chicken DT40 Tdp1-/-;hTDP1 cells + 20 nM CPT, ATP luminescence, 48 h; Potency, µM (titrated, usually from 46.2 µM), hits mostly inhibitors; 12% of 420,000 active; note: nearly all actives have a fitted effect of over 55% in size
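Chicken DT40 Tdp1-/- cells complemented with human TDP1, 400 cells/well, exposed to compounds plus 20 nM camptothecin for at least 48 h at 37 C; viability read as ATP content by CellTiter-Glo luminescence.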
DT40 TDP1 no CPT – qHTS for Inhibitors of human tyrosyl-DNA phosphodiesterase 1 (TDP1): qHTS in cells in absence of CPT; DT40 Tdp1-/- hTDP1 cells, no CPT, ATP luminescence, 48 h; Potency, µM (titrated, usually from 46.2 µM), actives largely listed as inhibitors; 15% of 420,000 active; AID 686978, 2013; note: nearly all actives have a fitted effect of over 55% in size
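Chicken DT40 Tdp1-/- cells stably complemented with human TDP1 were seeded at 400 cells/well with DMSO in place of 20 nM camptothecin. After compound pinning, cells grew at least 48 hr at 37 °C; viability read by CellTiter-Glo luminescence.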
HT1080NT lethal – qHTS for induction of synthetic lethality in tumor cells producing 2HG: qHTS for the HT-1080-NT fibrosarcoma cell line. HT-1080-NT fibrosarcoma viability, CellTiter-Glo ATP luminescence, 48 h. Potency, µM (top dose mostly 46.1 µM), most hits filed as cytotoxic. 1.6% of 360,000 active. AID 686970, 2013;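 note: NT is the 2HG producing partner of a matched IDH1 knockdown line; nearly all actives have a fitted effect of over 55% in size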
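Viability of the 2HG-overproducing fibrosarcoma line after 48 hours of compound exposure at 37 degrees C was determined by luminescence with CellTiter-Glo, and concentration-effect curves were then fitted and categorized.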
Numbers stand for hits; i = inactive; ? = inconclusive; nt = no result shown; [ ] = another dose, or the depositor's remark. Unless noted, calls come from the whole dose curve; as a rule, active = well fitted curve in the direction sought with a large enough effect; inconclusive = small, poorly fitted or top-dose-only effect, or another doubt; inactive = no such curve, though single readings can be large; an effect the other way counts as inactive or inconclusive.

SMILES	IL-1B inflam inh	HT1080 IDH1KD tx	DT40 TDP1 CPT	DT40 TDP1 no CPT	HT1080NT lethal
COc1ccc2c(c1)[C@H]1[C@H](CO2)[C@H](c2ccccc2)[C@]2(C)C(=O)Nc3ccc(Br)cc3C(=O)N12	?	i	16.4µM	?	i
O=C(C(=O)N(Cc1ccccc1)Cc1ccccc1)c1c(-c2ccccc2)[nH]c2ccccc12	?	?	10µM	21µM	?
COc1ccccc1-c1ccc2c(c1)C(C)(Cc1ccccc1C#N)C(=O)N2 (centres undefined)	i	i	21µM	?	i
COc1cc(SC)ccc1C(=O)N1CCN(c2ccccc2)CC1	-80	i	i	?	i
O=C(NCCCCc1ccccc1)Nc1cccc(F)c1	-99	?	?	23µM	?
CCCCCCCCC(=O)N/N=C/c1ccccn1	i	i	18µM	?	?
Cc1ccc(S(=O)(=O)N(C)c2ccc(C(=O)N(CC(C)C)C3CCS(=O)(=O)C3)cc2)cc1 (centres undefined)	i	i	?	?	i
COc1ccc(CCNc2cc(C)nc3c(-c4ccc(Cl)cc4)cnn23)cc1OC	i	i	20.6µM	16.4µM	?
COc1ccc(S(=O)(=O)N2C[C@H]3CON(C)[C@H]3C[C@H]2c2ccc(-c3cc4ccccc4o3)cc2)cc1	i	i	?	?	?
COC(=O)c1ccc2nc(C)cc(Nc3ccc(N(C)C)cc3)c2c1	i	i	i	?	i
COc1ccc(NC(=S)NC(=O)c2ccc3c(c2)OCCO3)cc1	i	i	?	18µM	i
C/C=C(\C)C(=O)NCCN1C2=NC[C@@H](Cc3ccccc3)N2C[C@@H]1Cc1ccc(OC)cc1	i	i	i	i	i
CNc1nc(-c2ccccc2)[n+](-c2ccc(C)cc2)s1	-79.1	i	3.26µM	5.17µM	i
Cn1cnc(S(=O)(=O)N2CCC(C(=O)Nc3ccc(F)cc3F)CC2)c1	nt	nt	i	i	nt
COc1ccc(CCNS(=O)(=O)c2ccc(F)c(C(=O)Nc3ccc(Cl)cc3)c2)cc1OC	nt	nt	29µM	21µM	nt
Cc1noc(C)c1CC(=O)NCC1Cc2cc(-c3cccc(OC(F)(F)F)c3)ccc2O1 (centres undefined)	nt	nt	?	10.3µM	nt
COC(=O)COc1ccc(-c2nccc(-c3ccc(Br)cc3)n2)cc1	i	i	21µM	?	?
Cc1cccc(C)c1NC(=O)C(NS(=O)(=O)c1ccc2c(c1)CCC(=O)N2)c1ccccc1 (centres undefined)	nt	nt	i	i	nt
C[C@H](CO)N1C[C@H](C)[C@@H](CN(C)C(=O)Nc2ccc3c(c2)OCO3)Oc2ccc(NC(=O)CCC(F)(F)F)cc2C1=O	i	i	i	i	i
NC(Cc1ccc(F)cc1)c1csc(NC(=O)NC(c2ccccc2)c2ccccc2)n1 (centres undefined)	-53.2	16.4µM	14.6µM	13µM	18.4µM
Brc1cccc(CNc2nc3ccccc3n2CCN2CCOCC2)c1	i	i	?	11.6µM	i
COCCCNC(=O)Cn1c(=O)n(CCCC(=O)NCc2ccc(C)cc2)c(=O)c2ccccc21	nt	nt	i	i	nt
CC(C(=O)Nc1sc2c(c1C#N)CCCCC2)N1C(=O)c2ccccc2C1=O (centres undefined)	i	i	i	i	i
COc1ccc(CCNC(=O)/C=C/c2ccc(S(=O)(=O)N3CCOCC3)cc2)cc1	i	i	i	i	i[9.24 µM]
COc1ccc(CCC(=O)OCC(=O)N(CC(C)C)c2c(N)n(Cc3ccccc3)c(=O)[nH]c2=O)cc1	i	i	i	i	i
SMILES	IL-1B inflam inh	HT1080 IDH1KD tx	DT40 TDP1 CPT	DT40 TDP1 no CPT	HT1080NT lethal
CCOC(=O)N1CCN(C(=O)CN2C(=O)NC(c3ccccc3)(c3ccccc3)C2=O)CC1	i	i	i	i	i
CCOc1ccc2[nH]c(=O)c(CN(Cc3ccccc3)C(=O)N3CCCC3)cc2c1	i	i	21µM	?	i
COC(=O)c1ccccc1C(=O)N1CCc2c(cnc(C)c2CNC(=O)c2ccccc2F)C1	nt	nt	i[9.04 µM]	i	nt
COc1ccc(C2CC(c3cccc(F)c3)=NN2c2ccc(S(N)(=O)=O)cc2)cc1 (centres undefined)	i	i	?	?	i
CCOC(=O)CN1N=C(/C=C/c2ccccc2)CCC1=O	i	i	i	i	i
Cc1ccc(Nc2nc(N)nc(CN3CCc4ccccc4C3)n2)cc1	?	i	18µM	?	i
O=C1c2cccc(Cl)c2C(=O)c2c1cccc2N1CCCC1	i	?	i	?	?
Cc1ccc(C(=O)N2c3ccccc3N=C(c3ccccc3)C2C(=O)NC(C)C)cc1 (centres undefined)	i	i	i	?	?
CC(NC(=O)COc1ccccc1)C(=O)NCc1ccc(S(N)(=O)=O)cc1 (centres undefined)	i	i	i	i	i
Cc1cc(NC(=O)CSCC(=O)Nc2ccc(C)c(C)c2)no1	i	i	i	i	i[9.24 µM]
O=C(c1cc(-c2ccco2)nn1-c1cccc(Cl)c1)N1CCCCC1	i	i[9.24 µM]	16µM	16µM	?
COc1ccc(-c2noc(CCC(=O)N3CCN(c4ccccc4OC)CC3)n2)cc1	i	i	?	21µM	i
COc1ccc(-c2ccc(C(c3c(C)[nH][nH]c3=O)c3c(C)[nH][nH]c3=O)o2)c([N+](=O)[O-])c1	-74	26µM	?	23µM	8.2µM
CCOC(=O)c1ccc(Nc2ncnc3ccccc23)cc1	i	i	?	i	i
COCCCn1c(C(=O)N2CCOCC2)cc2c(=O)n3cccc(C)c3nc21	i	i	i	i	i
COc1cc(OC)cc(-c2sc3ccc(OC)cc3c2-c2ccc(O)cc2)c1	i	?	?	?	?
O=C(Nc1cccc(OC(F)(F)F)c1)C1Cc2c(-c3ccccc3Oc3ccccc3)ccnc2O1 (centres undefined)	i	?	?	?	?
COCCOC(=O)C1=C(C)N=C2SCCC(=O)N2C1c1cccc(Br)c1 (centres undefined)	i	i	i	i	i
CCOC(=O)C1=C(C)N=c2sc(=Cc3ccc(OCC(=O)O)cc3)c(=O)n2C1c1ccc(SC)cc1 (centres undefined)	i	?	i	i	?
COc1cc(/C=C2/SC(=Nc3ccc(O)cc3)NC2=O)cc(OC)c1O	i	i	16.4µM	11.6µM	i
COc1ccc(C(=O)Nc2cccc(S(=O)(=O)NC3=NCCCCC3)c2)cc1	i	i	i	i	i[9.24 µM]
COC(=O)[C@@]1(Cc2ccccc2)[C@H]2C(=O)N(C)C(=O)[C@H]2[C@H]2CN(C)C(=NCc3ccccc3)N21	i	i	i	i	i
Cc1cc(C)cc(Cn2c3ccc(NC(=O)NCCc4cccs4)cc3c(=O)n2C)c1	i	?	16µM	?	i
Cc1ccc(-c2nnc(COC(=O)c3cc(=O)[nH]c4ccccc34)o2)cc1	i	i	i	i	i
CCN(C(=O)CSc1nnc(Cn2nnc3ccccc32)o1)c1nc(-c2ccccc2)cs1	i	i	23µM	?	i
CCOC(=O)c1c(CN2CCN(Cc3ccccc3)CC2)n(C)c2cc(Br)c(OC)cc12	i	i	?	16.4µM	i
Cc1nc(N[C@@H](Cc2c[nH]c3ccccc23)C(=O)O)c2oc3ccccc3c2n1	i	i	i	i	i
